# Measurements from publication PMC7862700, “An all-to-all approach to the identification of sequence-specific readers for epigenetic DNA modifications on cytosine”.
# Columns and labels:
# Test in all cases: DAPPL (digital affinity profiling via proximity ligation, sequencing); 10 mM Tris-HCl pH 7.5, 50 mM NaCl, 1 mM DTT, 4% glycerol, room temperature, 30 min; GST-TFs on glutathione beads, 16-mer random dsDNA library, 0.1% formaldehyde crosslink after washing; high values mean tight binding
# FLI1 = target: T1, FLI1 (Homo sapiens, UniProt Q01543 1-452); details: protein: recombinant; tags: N-terminal GST; dsDNA, one strand shown
# T1 sequence: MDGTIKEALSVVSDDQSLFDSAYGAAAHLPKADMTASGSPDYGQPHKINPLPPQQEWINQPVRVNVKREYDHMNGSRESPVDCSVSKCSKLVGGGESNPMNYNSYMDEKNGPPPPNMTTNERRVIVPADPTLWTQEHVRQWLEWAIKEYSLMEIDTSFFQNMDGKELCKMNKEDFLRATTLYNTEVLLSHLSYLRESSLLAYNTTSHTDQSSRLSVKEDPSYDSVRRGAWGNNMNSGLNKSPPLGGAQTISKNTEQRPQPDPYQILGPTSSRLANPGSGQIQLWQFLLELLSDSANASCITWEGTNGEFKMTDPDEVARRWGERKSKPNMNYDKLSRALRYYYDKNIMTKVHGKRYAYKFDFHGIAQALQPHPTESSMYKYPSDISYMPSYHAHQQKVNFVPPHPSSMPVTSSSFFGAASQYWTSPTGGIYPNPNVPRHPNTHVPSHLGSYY
# Outline: (§1)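 In yeast, human transcription factors were expressed with a GST fusion, then pulled down on glutathione beads and given DNA barcodes. Pooled with a tag-only sample, they were exposed to 200 nmole of a 16-mer random double-stranded DNA library (Tris/NaCl/DTT/glycerol buffer, room temperature, 30 min), washed, crosslinked with 0.1% formaldehyde, proximity-ligated using BsaI/T4 ligase for 1 h at 37 °C, PCR-amplified and read on an Illumina NextSeq500. Each hexamer's frequency of reads for a factor, divided by the matching frequency for the tag-only sample, gives the binding signal.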
# ELK1 = target: T2, ELK1 (Homo sapiens, UniProt P19419 1-428); details: protein: recombinant; tags: N-terminal GST; dsDNA, one strand shown
# T2 sequence: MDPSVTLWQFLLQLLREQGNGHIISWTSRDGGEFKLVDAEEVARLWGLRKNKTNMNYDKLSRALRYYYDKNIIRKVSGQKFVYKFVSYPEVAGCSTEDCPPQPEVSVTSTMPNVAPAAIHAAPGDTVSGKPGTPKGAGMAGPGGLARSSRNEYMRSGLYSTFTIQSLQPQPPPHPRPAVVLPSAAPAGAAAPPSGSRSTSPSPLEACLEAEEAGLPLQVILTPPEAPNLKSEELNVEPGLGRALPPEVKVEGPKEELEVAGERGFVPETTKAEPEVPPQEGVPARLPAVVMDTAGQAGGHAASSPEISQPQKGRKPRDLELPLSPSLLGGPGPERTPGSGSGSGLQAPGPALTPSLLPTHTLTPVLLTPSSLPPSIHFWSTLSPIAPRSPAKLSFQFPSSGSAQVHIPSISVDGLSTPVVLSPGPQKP
# Outline: as §1
# GABPA = target: T3, GABPA (Homo sapiens, UniProt Q06546 1-454); details: protein: recombinant; tags: N-terminal GST; dsDNA, one strand shown
# T3 sequence: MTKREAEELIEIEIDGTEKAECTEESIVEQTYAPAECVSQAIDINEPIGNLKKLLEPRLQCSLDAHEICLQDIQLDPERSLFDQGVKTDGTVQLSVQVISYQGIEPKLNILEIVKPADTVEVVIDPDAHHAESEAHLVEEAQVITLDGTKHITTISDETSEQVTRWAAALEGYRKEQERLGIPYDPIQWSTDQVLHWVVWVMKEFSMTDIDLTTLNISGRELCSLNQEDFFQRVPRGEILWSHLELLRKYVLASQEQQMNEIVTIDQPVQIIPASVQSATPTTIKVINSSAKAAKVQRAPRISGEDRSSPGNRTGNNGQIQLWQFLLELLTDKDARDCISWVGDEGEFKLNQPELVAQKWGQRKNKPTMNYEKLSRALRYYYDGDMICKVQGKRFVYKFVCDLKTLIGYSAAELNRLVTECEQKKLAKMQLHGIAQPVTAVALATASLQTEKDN
# Outline: as §1
# ERG = target: T4, ERG (Homo sapiens, UniProt P11308 1-479); details: protein: recombinant; tags: N-terminal GST; dsDNA, one strand shown
# T4 sequence: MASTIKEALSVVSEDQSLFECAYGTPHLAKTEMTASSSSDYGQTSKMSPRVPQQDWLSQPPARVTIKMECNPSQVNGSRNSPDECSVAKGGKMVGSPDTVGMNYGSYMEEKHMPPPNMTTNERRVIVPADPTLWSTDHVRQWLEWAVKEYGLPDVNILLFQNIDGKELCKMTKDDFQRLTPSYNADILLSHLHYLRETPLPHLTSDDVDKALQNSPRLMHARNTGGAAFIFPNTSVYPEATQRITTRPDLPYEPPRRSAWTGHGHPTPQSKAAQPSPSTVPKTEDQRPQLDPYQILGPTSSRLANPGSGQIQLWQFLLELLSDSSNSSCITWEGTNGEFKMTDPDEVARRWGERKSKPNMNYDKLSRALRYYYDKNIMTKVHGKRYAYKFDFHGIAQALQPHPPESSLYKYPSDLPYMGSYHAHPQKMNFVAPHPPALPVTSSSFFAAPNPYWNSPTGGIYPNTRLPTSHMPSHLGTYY
# Outline: as §1
# ELF1 = ELF1 (Homo sapiens, UniProt P32519 1-619); details: protein: recombinant; tags: N-terminal GST; dsDNA, one strand shown
# Outline: as §1
# EHF = target: T5, EHF (Homo sapiens, UniProt Q9NZC4 1-300); details: protein: recombinant; tags: N-terminal GST; dsDNA, one strand shown
# T5 sequence: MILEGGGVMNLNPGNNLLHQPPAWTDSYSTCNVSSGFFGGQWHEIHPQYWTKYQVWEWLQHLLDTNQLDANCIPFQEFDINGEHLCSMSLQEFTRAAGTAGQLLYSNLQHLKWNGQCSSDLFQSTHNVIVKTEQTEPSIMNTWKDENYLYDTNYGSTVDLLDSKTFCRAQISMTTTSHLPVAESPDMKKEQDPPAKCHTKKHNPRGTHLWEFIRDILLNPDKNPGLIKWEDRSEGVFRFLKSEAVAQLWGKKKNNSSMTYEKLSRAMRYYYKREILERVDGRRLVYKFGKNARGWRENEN
# Outline: as §1
# SPI1 = SPI1 (Homo sapiens, UniProt P17947 1-270); details: protein: recombinant; tags: N-terminal GST; dsDNA, one strand shown
# Outline: as §1
# SPIB = SPIB (Homo sapiens, UniProt Q01892 1-262); details: protein: recombinant; tags: N-terminal GST; dsDNA, one strand shown
# Outline: as §1
# ELK3 = target: T6, ELK3 (Homo sapiens, UniProt P41970 1-407); details: protein: recombinant; tags: N-terminal GST; dsDNA, one strand shown
# T6 sequence: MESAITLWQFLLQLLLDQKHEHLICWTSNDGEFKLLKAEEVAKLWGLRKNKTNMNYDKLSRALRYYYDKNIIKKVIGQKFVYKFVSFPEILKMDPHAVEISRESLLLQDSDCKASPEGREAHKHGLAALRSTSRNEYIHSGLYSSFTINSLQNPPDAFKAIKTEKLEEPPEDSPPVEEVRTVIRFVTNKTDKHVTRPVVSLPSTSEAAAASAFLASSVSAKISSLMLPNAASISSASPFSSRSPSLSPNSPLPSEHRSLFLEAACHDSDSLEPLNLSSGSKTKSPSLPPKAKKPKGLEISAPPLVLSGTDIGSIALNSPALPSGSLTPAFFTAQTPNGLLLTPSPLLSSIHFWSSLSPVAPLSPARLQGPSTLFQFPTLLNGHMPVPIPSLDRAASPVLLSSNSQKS
# Outline: as §1
# FEV = target: T7, FEV (Homo sapiens, UniProt Q99581 1-238); details: protein: recombinant; tags: N-terminal GST; dsDNA, one strand shown
# T7 sequence: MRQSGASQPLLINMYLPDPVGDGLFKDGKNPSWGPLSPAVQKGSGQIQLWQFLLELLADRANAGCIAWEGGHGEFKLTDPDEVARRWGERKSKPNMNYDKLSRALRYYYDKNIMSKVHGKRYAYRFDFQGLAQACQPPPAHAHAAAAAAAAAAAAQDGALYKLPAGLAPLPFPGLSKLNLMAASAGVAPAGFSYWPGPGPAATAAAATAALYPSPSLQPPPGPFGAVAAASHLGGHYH
# Outline: as §1
# ETV5 = ETV5 (Homo sapiens, UniProt P41161 1-510); details: protein: recombinant; tags: N-terminal GST; dsDNA, one strand shown
# Outline: as §1
# HSF1 = HSF1 (Homo sapiens, UniProt Q00613 1-529); details: protein: recombinant; tags: N-terminal GST; chain copies: 3; dsDNA, one strand shown
# Outline: as §1
# SPIC = target: T8, SPIC (Homo sapiens, UniProt Q8N5J4 1-248); details: protein: recombinant; tags: N-terminal GST; dsDNA, one strand shown
# T8 sequence: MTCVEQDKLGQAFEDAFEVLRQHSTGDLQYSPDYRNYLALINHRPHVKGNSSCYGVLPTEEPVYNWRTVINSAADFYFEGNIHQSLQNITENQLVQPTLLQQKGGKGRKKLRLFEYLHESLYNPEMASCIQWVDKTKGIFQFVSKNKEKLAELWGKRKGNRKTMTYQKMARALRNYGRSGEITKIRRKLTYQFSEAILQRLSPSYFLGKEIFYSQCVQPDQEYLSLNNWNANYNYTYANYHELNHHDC
# Outline: as §1
# ELF4 = ELF4 (Homo sapiens, UniProt Q99607 1-663); details: protein: recombinant; tags: N-terminal GST; dsDNA, one strand shown
# Outline: as §1
# ELK4 = target: T9, ELK4 (Homo sapiens, UniProt P28324-2 1-405); details: protein: recombinant; tags: N-terminal GST; dsDNA, one strand shown
# T9 sequence: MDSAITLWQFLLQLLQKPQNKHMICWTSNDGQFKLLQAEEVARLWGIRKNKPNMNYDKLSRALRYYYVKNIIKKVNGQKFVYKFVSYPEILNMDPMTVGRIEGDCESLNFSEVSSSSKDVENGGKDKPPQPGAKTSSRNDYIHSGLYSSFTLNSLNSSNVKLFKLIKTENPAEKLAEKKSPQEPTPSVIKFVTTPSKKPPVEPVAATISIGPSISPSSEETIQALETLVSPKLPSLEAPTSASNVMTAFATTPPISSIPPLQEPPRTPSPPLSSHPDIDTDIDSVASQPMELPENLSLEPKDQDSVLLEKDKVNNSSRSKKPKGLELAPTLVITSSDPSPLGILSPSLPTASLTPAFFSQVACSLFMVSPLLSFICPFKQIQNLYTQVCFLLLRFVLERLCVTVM
# Outline: as §1
# ETV2 = target: T10, ETV2 (Homo sapiens, UniProt O00321 1-342); details: protein: recombinant; tags: N-terminal GST; dsDNA, one strand shown
# T10 sequence: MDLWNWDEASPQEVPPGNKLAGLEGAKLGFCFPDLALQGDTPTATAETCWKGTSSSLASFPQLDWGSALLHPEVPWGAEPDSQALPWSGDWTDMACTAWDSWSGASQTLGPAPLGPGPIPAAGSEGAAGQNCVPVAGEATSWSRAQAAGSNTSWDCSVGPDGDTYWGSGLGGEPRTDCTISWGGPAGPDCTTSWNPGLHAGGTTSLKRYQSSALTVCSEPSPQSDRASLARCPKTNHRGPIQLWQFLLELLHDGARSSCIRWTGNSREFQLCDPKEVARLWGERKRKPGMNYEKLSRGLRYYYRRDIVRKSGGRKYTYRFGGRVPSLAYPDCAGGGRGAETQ
# Outline: as §1
# ELF3 = target: T11, ELF3 (Homo sapiens, UniProt P78545 1-371); details: protein: recombinant; tags: N-terminal GST; dsDNA, one strand shown
# T11 sequence: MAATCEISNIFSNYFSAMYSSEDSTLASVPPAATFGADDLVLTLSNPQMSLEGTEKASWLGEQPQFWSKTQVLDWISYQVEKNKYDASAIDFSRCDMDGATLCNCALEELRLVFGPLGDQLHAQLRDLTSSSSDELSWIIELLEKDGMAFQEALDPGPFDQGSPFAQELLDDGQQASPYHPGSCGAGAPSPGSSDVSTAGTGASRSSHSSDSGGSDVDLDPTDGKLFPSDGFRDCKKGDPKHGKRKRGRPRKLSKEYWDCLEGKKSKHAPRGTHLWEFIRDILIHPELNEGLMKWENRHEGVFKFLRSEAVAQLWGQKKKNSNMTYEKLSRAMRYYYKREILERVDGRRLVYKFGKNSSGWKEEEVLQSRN
# Outline: as §1
# CRX = CRX (Homo sapiens, UniProt O43186 1-299); details: protein: recombinant; tags: N-terminal GST; dsDNA, one strand shown
# Outline: as §1
# ETV1 = ETV1 (Homo sapiens, UniProt P50549 1-477); details: protein: recombinant; tags: N-terminal GST; dsDNA, one strand shown
# Outline: as §1
# Sequence of ETV5 (P41161 whole entry): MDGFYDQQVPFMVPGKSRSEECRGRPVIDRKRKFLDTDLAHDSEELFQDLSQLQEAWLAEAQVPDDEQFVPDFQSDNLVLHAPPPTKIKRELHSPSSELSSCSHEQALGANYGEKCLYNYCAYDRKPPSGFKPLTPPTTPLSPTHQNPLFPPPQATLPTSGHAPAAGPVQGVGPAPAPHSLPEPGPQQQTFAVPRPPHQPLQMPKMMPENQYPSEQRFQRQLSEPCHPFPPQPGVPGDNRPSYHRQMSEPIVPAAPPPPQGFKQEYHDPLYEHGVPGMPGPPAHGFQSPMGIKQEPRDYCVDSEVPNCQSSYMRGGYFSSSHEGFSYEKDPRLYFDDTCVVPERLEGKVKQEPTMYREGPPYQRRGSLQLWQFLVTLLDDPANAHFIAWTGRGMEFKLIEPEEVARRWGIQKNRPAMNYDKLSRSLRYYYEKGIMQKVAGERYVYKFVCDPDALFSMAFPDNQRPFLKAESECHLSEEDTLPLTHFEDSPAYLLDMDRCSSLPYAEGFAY
# Sequence of ELF4 (Q99607 whole entry): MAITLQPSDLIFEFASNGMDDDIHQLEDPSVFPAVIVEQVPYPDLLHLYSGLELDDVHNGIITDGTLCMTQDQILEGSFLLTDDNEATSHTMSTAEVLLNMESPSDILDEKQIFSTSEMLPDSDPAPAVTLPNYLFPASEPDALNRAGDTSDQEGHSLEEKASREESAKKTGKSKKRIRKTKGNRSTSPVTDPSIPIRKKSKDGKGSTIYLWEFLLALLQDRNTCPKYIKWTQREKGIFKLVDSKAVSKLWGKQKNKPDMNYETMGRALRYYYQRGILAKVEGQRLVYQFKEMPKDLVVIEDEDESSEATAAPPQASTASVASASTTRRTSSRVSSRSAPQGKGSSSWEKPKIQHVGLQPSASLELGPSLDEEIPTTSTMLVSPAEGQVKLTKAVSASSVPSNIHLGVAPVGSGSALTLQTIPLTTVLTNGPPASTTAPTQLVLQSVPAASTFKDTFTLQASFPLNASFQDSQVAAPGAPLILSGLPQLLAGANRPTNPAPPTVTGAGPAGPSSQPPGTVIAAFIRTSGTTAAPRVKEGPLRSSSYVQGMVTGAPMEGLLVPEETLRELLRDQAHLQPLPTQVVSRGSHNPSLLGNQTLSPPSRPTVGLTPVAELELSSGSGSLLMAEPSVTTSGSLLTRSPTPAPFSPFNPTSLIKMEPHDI
# Sequence of SPIB (Q01892 whole entry): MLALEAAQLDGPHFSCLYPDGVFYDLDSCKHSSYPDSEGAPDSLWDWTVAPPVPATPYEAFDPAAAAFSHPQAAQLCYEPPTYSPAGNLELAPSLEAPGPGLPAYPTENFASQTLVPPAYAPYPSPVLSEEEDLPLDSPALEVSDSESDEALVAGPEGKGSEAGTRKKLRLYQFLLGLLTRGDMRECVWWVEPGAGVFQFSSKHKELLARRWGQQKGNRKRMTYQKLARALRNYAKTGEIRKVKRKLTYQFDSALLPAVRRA
# Sequence of HSF1 (Q00613 whole entry): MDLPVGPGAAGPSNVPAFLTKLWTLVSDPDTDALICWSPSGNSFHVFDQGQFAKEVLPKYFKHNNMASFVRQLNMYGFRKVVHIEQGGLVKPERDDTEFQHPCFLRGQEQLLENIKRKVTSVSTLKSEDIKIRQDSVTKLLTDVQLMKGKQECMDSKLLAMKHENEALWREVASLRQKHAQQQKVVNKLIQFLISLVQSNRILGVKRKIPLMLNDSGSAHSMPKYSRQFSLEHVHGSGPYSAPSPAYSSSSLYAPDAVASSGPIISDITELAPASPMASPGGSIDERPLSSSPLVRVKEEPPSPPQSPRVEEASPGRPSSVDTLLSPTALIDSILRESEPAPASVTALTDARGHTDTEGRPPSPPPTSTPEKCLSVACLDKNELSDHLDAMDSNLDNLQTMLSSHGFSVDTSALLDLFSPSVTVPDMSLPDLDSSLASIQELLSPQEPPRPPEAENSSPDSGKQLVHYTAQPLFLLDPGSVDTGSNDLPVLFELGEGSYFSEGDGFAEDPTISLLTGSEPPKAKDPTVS
# Sequence of ETV1 (P50549 whole entry): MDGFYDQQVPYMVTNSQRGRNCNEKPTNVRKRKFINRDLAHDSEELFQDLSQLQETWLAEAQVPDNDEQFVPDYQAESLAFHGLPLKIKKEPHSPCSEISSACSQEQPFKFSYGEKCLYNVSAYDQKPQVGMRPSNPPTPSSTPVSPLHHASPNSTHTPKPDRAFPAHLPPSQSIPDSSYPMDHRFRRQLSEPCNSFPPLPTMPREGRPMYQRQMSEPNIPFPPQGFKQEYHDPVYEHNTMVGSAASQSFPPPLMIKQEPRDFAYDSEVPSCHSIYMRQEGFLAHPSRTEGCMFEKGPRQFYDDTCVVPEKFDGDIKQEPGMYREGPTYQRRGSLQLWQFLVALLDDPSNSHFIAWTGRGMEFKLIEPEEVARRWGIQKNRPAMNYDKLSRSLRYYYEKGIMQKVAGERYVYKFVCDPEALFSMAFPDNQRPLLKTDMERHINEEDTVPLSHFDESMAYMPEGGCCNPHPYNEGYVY
# Sequence of CRX (O43186 whole entry): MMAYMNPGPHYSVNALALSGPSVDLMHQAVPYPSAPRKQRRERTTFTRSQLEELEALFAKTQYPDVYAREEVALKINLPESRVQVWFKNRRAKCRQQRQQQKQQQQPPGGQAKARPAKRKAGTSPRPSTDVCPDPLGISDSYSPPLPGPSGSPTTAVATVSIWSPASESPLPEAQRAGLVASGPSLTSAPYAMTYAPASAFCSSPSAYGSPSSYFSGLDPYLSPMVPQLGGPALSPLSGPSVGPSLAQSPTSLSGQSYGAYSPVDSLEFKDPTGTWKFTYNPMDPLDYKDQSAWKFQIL
# Sequence of ELF1 (P32519 whole entry): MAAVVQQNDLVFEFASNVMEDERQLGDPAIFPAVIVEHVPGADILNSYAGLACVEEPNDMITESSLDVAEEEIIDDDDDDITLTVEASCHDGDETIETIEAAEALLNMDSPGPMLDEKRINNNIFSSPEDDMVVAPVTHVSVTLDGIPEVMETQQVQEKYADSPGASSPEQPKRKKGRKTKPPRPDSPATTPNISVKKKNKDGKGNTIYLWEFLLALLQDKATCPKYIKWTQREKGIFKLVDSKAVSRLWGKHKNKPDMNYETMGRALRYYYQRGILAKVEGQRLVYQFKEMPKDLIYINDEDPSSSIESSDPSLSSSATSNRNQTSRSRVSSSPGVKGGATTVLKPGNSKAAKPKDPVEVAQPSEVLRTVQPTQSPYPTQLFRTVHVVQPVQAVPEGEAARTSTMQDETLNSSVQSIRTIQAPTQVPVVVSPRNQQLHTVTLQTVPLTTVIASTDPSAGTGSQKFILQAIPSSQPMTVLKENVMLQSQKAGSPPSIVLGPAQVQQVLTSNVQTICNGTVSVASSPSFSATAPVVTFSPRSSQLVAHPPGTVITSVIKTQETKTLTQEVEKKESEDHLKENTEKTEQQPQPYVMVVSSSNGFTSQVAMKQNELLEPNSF
sequence,measurement,setting,value
TCCGCT,binding signal,FLI1,"2.39 fold enrichment (6-mer frequency, TF over GST control)"
same,binding signal,ELK1,"2.38 fold enrichment (6-mer frequency, TF over GST control)"
same,binding signal,GABPA,"2.06 fold enrichment (6-mer frequency, TF over GST control)"
same,binding signal,ERG,"2.31 fold enrichment (6-mer frequency, TF over GST control)"
same,binding signal,ELF1,"2.11 fold enrichment (6-mer frequency, TF over GST control)"
same,binding signal,EHF,"2.33 fold enrichment (6-mer frequency, TF over GST control)"
same,binding signal,SPI1,"3.26 fold enrichment (6-mer frequency, TF over GST control)"
same,binding signal,SPIB,"2.37 fold enrichment (6-mer frequency, TF over GST control)"
same,binding signal,ELK3,"2.43 fold enrichment (6-mer frequency, TF over GST control)"
same,binding signal,FEV,"2.51 fold enrichment (6-mer frequency, TF over GST control)"
same,binding signal,ETV5,"2.37 fold enrichment (6-mer frequency, TF over GST control)"
same,binding signal,HSF1,"1.51 fold enrichment (6-mer frequency, TF over GST control)"
same,binding signal,SPIC,"2.63 fold enrichment (6-mer frequency, TF over GST control)"
same,binding signal,ELF4,"2.13 fold enrichment (6-mer frequency, TF over GST control)"
same,binding signal,ELK4,"2.01 fold enrichment (6-mer frequency, TF over GST control)"
same,binding signal,ETV2,"2.27 fold enrichment (6-mer frequency, TF over GST control)"
same,binding signal,ELF3,"2.15 fold enrichment (6-mer frequency, TF over GST control)"
same,binding signal,CRX,"1.84 fold enrichment (6-mer frequency, TF over GST control)"
same,binding signal,ETV1,"2.44 fold enrichment (6-mer frequency, TF over GST control)"
